This is a sample that favours compounds with a hit; in the whole collection about 4% have one here.
Glioma ERSR ind = induces the endoplasmic reticulum stress response in human glioma cells. hit rate 0.02% among 420,000. AID 602332. U87-MG GRP78 promoter luciferase reporter, 16 h. Potency, µM, for the others: top-dose activation, actives largely listed as activators; active = well fitted activation curve with a large enough effect; note: potency is the fitted concentration of half-maximal effect; series mostly up to about 76 µM; % of control where 0% means no effect; nearly all actives have a fitted effect of over 35% in size
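ERSR induction read as luciferase luminescence (Bright-Glo, 10 min at room temperature) in stably transfected human U87-MG glioma cells exposed to compounds for 16 h, using GRP78 as sensor.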
TRHR agonist = activates the human TRH receptor; AID 493084; activation, % at 2 µM; TRHR cells, calcium flux fluo-8, FDSS agonist mode; hit rate 0.18% among 360,000; note: 0% is about no effect
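TRHR-expressing cells loaded with fluo-8 calcium dye; 23 nL library compound pin-transferred, kinetic FDSS fluorescence (Ex 480/Em 530) recorded about 180 s for agonist-induced calcium release, before a 10 nM TRH EC20 addition for potentiator mode.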
D1 antag = antagonists of human D1 dopamine receptor; P21728; HEK293 TREx D1 cells, calcium flux, dopamine EC80; hits give low values; activity change, negative = inhibition, % at 10 µM; hit rate 3.2% among 360,000; in the data active = activity change below about -30%; note: % is set by controls: 0 for no effect and ±100 for the full control effect
Target sequence (P21728 whole entry, looked up): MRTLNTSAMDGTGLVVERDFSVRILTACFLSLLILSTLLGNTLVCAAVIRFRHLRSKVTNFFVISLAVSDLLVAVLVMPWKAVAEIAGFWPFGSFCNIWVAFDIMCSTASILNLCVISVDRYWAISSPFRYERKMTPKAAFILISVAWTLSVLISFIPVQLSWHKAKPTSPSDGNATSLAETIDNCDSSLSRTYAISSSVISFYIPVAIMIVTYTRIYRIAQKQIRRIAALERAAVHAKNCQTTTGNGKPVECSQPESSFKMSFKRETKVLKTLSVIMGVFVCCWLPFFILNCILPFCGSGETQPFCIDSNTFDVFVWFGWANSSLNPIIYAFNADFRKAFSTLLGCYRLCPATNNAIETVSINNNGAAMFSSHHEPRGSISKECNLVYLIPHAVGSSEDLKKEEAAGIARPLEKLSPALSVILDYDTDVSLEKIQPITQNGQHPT
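Inducible Hek293 Trex D1 cells (tetracycline, overnight, 30 C). Calcium dye 30–90 min RT. Antagonist mode: EC80 dopamine added after 180 s compound read.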
D1 agonist = human D1 receptor agonism. HEK293 T-REx D1 cells, calcium flux, agonist mode. activation, % at 2 µM. hit rate 1% among 360,000; note: 0% is about no effect
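Agonism was scored from calcium flux recorded over 180 s (1 read/s) after pintool compound addition, following a 10-cycle baseline. Cells were inducible force-coupled HEK293 TREx D1, plated overnight at 30 C and loaded with no-wash calcium dye.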
D1 potentiator = human D1 dopamine receptor positive modulation; P21728; HEK293 TREx D1 cells, calcium flux, dopamine EC20 potentiation; potentiation, % at 10 µM; hit rate 0.036% among 360,000; AID 504651; in the data active = potentiation above about 30%; note: 0% is about no effect
TRHR PAM = allosteric enhancers of human TRH receptor. P34981. TRHR cells, fluo-8 calcium fluorescence, EC20 TRH enhancement. enhancement, % at 2 µM. hit rate 0.66% among 360,000. AID 493056; in the data active = enhancement above about 30%; note: 0% is about no effect
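Enhancer read-out: after compound pinning and an initial kinetic agonist-mode read, an EC20 of TRH (10 nM final) was injected and fluo-8 calcium signal (Ex 480/Em 530) followed at 1 s/cycle for 100 cycles in TRHR-expressing cells.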
* hit, by the source's call; / = no result given. Cut-off read from the data, not from the text of the source, unless noted: active = activation above about 30%; inactive = the rest.

SMILES | Glioma ERSR ind | TRHR agonist | D1 antag | D1 agonist | D1 potentiator | TRHR PAM
CCCCN(CC(=O)NC1CCCC1)C(=O)C(=O)Nc1ccc2c(c1)OCCO2 | -2% | -1 | -36* | 7 | -10 | 7
Cc1no[n+]([O-])c1COc1ccc(/C=C2\NC(=S)NC2=O)cc1 | -2% | 1 | -6 | 4 | -3 | 12
CCOc1cc(CNCCO)cc(Br)c1OCc1cccs1 | -5% | 1 | 0 | 34* | -2 | -4
CCOC(=O)c1cnc(-n2nc(C)cc2C)nc1Nc1ccc2c(c1)OCO2 | / | -1 | -11 | 6 | -10 | 33*
Cc1cc2c(n1-c1ccc(C(=O)NCc3ccc(OC(C)C)cc3)cc1)CCCC2 | -2% | -1 | -12 | 1 | 1 | -18
O=C(O)c1cc(-c2ccc(/C=c3\sc4nc5ccc(Br)cc5n4c3=O)o2)ccc1Cl | / | 8 | 7 | 36* | 1 | 8
COc1ccnc(N=CNOCc2cccc(Cl)c2Cl)c1C#N | 2% | -1 | -58* | 0 | -5 | -1
O=C(Oc1ccc2cc(Br)ccc2c1)N1CCCCCC1 | / | 1 | -7 | 41* | -1 | 2
COc1ccc(CN(Cc2ccco2)C(=O)COc2ccc(Cl)cc2C)cc1 | -3% | 4 | -9 | 15 | -1 | -1
CC(=O)Nc1cccc(-c2ccnc3c2CC(C)(C(=O)Nc2cccc(Oc4ccccc4)c2)O3)c1 (configuration not stated) | -5% | / | / | / | / | /
N#CCCCSc1nnnn1-c1cccc(Cl)c1 | -1% | 0 | -37* | 0 | 3 | 6
NC(=O)c1nsc(C(=O)N(Cc2ccco2)C(C(=O)NCc2ccccc2)c2ccc(O)cc2)c1N (configuration not stated) | -1% | -1 | -17 | 3 | 5 | 5
O=C(Cc1n[nH]c(=O)c2ccccc12)Nc1ccc(-c2nnc3n2CCCCC3)cc1 | 0% | 0 | -20 | 1 | 3 | 0
Cc1ccc(C)c(S(=O)(=O)c2nnn3c2nc(NC(C)C)c2sccc23)c1 | -5% | 0 | -60* | 1 | -7 | -14
CCOc1ccccc1NC(=O)COn1nnc2ccc(Cl)cc21 | -6% | 0 | -5 | 30* | 5 | 9
CC(=O)NC(c1cc(Cl)c2cccnc2c1O)C1CC1 (configuration not stated) | -1% | 0 | -55* | 4 | 4 | 12
O=C(Cc1c(F)c(F)c(F)c(F)c1F)Nc1nc(-c2ccccc2)cs1 | 13% | 2 | -2 | 36* | -12 | -4
Cc1c(CCC(=O)O)c(=O)oc2cc(OCc3cccc(Cl)c3)ccc12 | 7% | 0 | 0 | 1 | -7 | -6
Cn1cc(-c2cc3n(n2)CCC(=O)N3CCCC(=O)NCc2ccccc2Cl)c2ccccc21 | -3% | -1 | -48* | 1 | 2 | -5
COC(=O)c1cc(Nc2cc(C)c3c(O)cccc3n2)cc(C(=O)OC)c1 | -4% | 0 | -26 | 8 | -6 | 12
CC(C)SCc1nc2ccccc2[nH]1 | 0% | 0 | 8 | 0 | -6 | 1
COc1ccc(OC)c(NS(=O)(=O)c2ccc(N3CCCC3=O)cc2)c1 | -5% | 0 | -9 | 5 | -8 | 34*

Compound activity from PubChem.
